According to PubChem BioAssay (NCI):
About 79,000 compounds went through this panel and 15% of them were active in at least one assay; those are over-represented in the sample as a whole. No stated cut-off is given here; in the data, active means growth inhibition above about 70%; inactive means the rest.

Tests used:
[1] = NCI Yeast Anticancer Drug Screen. Data for the rad50 strain (AID 155);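 further: 0% = growth of vehicle-only cultures of the same strain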; details: S. cerevisiae rad50 strain growth inhibition; at 50.0 µM; active compounds read high
Outline: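 Relative growth inhibition (compound vs vehicle) was measured in yeast with a defined repair-gene alteration.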

[2] = NCI Yeast Anticancer Drug Screen. Data for the mec2-1 strain (AID 157); details: S. cerevisiae mec2-1 strain, at 50.0 µM, active compounds read high
Outline: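 Cells of the genetically defined mec2-1 yeast strain are incubated with test compound. Inhibition of growth is calculated against vehicle-treated controls.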

[3] = NCI Yeast Anticancer Drug Screen. Data for the sgs1 mgt1 strain (AID 161);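 further: 0% = growth of cultures given vehicle only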; details: S. cerevisiae sgs1 mgt1 strain, at 50.0 µM, active compounds read high
Outline: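 Test agents were incubated with a DNA-repair-mutant yeast strain. Growth was then read and compared against vehicle-treated controls.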

[4] = NCI Yeast Anticancer Drug Screen. Data for the cln2 rad14 strain (AID 165);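 further: 0% = growth equal to vehicle treated cultures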; details: S. cerevisiae cln2 rad14 strain, at 50.0 µM, active compounds read high
Outline: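 The screen exposed genetically defined yeast (cln2 rad14) to test compounds and scored growth inhibition relative to vehicle-treated controls.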

[5] = NCI Yeast Anticancer Drug Screen. Data for the bub3 strain (AID 167); details: S. cerevisiae bub3 mutant strain, at 50.0 µM, active compounds read high
Outline: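 Screening used yeast with an engineered genetic alteration affecting cell cycle control. Compound-exposed cultures were compared with vehicle cultures, and reduced growth was taken as inhibition.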

[6] = NCI Yeast Anticancer Drug Screen. Data for the mlh1 rad18 strain (AID 175); details: S. cerevisiae mlh1 rad18 strain growth inhibition; at 50.0 µM; active compounds read high
Outline: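 Compound-treated yeast growth, normalised to vehicle controls. Strain bears defined DNA repair mutations.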

Measured: growth inhibition

COC(=O)C(C#N)(CCC(=O)c1ccccc1)CCC(=O)c1ccccc1
inactive: [1] 13.3% | [2] 17.3% | [3] 10.2% | [4] -8.65% | [5] 17.8% | [6] 9.8%

CCOC(=O)NC(=O)c1cn(CCCOC(=O)CCCCCCCCC(=O)OCCCn2cc(C(=O)NC(=O)OCC)c(=O)n(C)c2=O)c(=O)n(C)c1=O
inactive: [1] -16.4% | [2] -25.1% | [3] -25.2% | [4] 6% | [5] 4.3% | [6] -23.7%

COc1cc2c(c(OC)c1OC)-c1ccc(SC)c(=O)cc1[C@@H](NC1OCC(O)C(O)C1O)CC2 (stereo partly specified)
inactive: [1] 20.4% | [2] 35.1% | [3] 24.1% | [4] 8.65% | [5] 21.1% | [6] 16.8%

CC(=O)Nc1ccc(S(=O)(=O)c2ccc(NC(C)=O)s2)s1
inactive: [1] -6.05% | [2] -1.3% | [3] -4.1% | [4] -15.4% | [5] -15.3% | [6] -18.9%

C=CCOC(C)n1c(C)cc(=O)n(C(C)OCC=C)c1=O (stereo unspecified)
inactive: [1] -56.6% | [2] -26.8% | [3] -46.6% | [4] -38.5% | [5] -44.9% | [6] -29.8%

CCOC(=O)c1ccc(NC(=S)N(CCC#N)C2CCCCC2)cc1
inactive: [1] 33.4% | [2] 7.2% | [3] 62.5% | [4] 27.1% | [5] 48.4% | [6] 30.9%

CCCCCCC(C)(O)C(C)O (stereo unspecified)
inactive: [1] 27.8% | [2] 8.5% | [3] 24.2% | [4] 14.9% | [5] 12.2% | [6] 9.2%

CNc1ccc([N+](=O)[O-])cc1C(=O)OC
inactive: [1] 8% | [2] -6.1% | [3] -8.55% | [4] -46.2% | [5] -22.9% | [6] 22.9%

COc1cc(C(O)CCBr)c(OC)cc1C (stereo unspecified)
inactive: [1] -23.2% | [2] -19.8% | [3] -20.2% | [4] -0.85% | [5] -1.4% | [6] 19.9%

CCOC(=O)C(=O)C1CCCC(C)C1=O (stereo unspecified)
inactive: [1] 16% | [2] 11.8% | [3] -16.6% | [4] -43.1% | [5] 10.8% | [6] 1.05%

C=CC1=C(C)C2=NC1=CC1=NC(=CC3=C(C)C4=C(O)CC(=C5NC(=C2)C(C)C5CCC(=O)OC)C4=N3)C(CC)=C1C (stereo unspecified)
inactive: [1] 8.85% | [2] -1.5% | [3] 19.4% | [4] 3.65% | [5] -2.05% | [6] 22.2%

Clc1ccc2cc(Cl)c3ccccc3c2c1
inactive: [1] -17.4% | [2] -24.4% | [3] -16.4% | [4] -20.9% | [5] 4.25% | [6] -0.05%

Cc1cc(C)c2nc(N)sc2c1
inactive: [1] 24.3% | [2] 9.35% | [3] -5.8% | [4] -4.45% | [5] 12.4% | [6] 30.1%

CC(C)c1ccc(C(=O)OCC2CCCO2)cc1 (stereo unspecified)
inactive: [1] 7.95% | [2] 13.1% | [3] 6.5% | [4] -13.7% | [5] -5.3% | [6] 3.65%

CCCCCCC(O)CCCCCCCCCCC(=O)O (stereo unspecified)
inactive: [1] -14.3% | [2] 0.1% | [3] 16.4% | [4] -25.4% | [5] -6.8% | [6] 19.7%

Cc1ccc(NC(=O)Nc2ccc(Cl)cc2)c(C)c1
inactive: [1] -12.8% | [2] -6% | [3] 1.65% | [4] -28.6% | [5] 5.6% | [6] -0.65%

CCOc1ccccc1/C=C1\CCc2ccccc2C1=O
inactive: [1] 21.6% | [2] 34.8% | [3] 42.7% | [4] 0.4% | [5] 49.9% | [6] 23%

C#CC(C)(C)Nc1ccccc1
inactive: [1] -10.8% | [2] 2.9% | [3] -6.6% | [4] -6.2% | [5] -4.95% | [6] 4.9%

CCOC(=O)c1nc2ccc(C(F)(F)F)cc2nc1Nc1cc(OC)c(OC)c(OC)c1
inactive: [1] -33.4% | [2] -17.4% | [3] -30.8% | [4] 2.85% | [5] -13.6% | [6] -11.1%

O=C(CCn1ccnc1[N+](=O)[O-])NCCCn1ccnc1[N+](=O)[O-]
inactive: [1] -24.1% | [2] -2.15% | [3] -42.4% | [4] -1% | [5] -34.4% | [6] -52.2%

Oc1ccc(Br)cc1C=Nc1ccccc1
inactive: [1] 26.3% | [2] 18.9% | [3] 40.8% | [4] 29.4% | [5] 26.2% | [6] 14.9%

CCCCC#CCC#Cc1ccccc1
inactive: [1] -4.3% | [2] 5.25% | [3] 6.85% | [4] 23.2% | [5] -10.9% | [6] 10.1%

CCOC(=O)NC(=O)c1cn(CC(=O)NCC(=O)NCC(=O)N2CCN(CCn3c(C)nc(C(N)=O)c3N)CC2)c(=O)[nH]c1=O
inactive: [1] 12.8% | [2] 8.9% | [3] 5.25% | [4] -18.8% | [5] 2.75% | [6] -4.85%

O=[N+]([O-])c1ccc(S(=O)(=O)N/N=C/c2cccc([N+](=O)[O-])c2)cc1
inactive: [1] -8.15% | [2] -13.2% | [3] 1.1% | [4] -15% | [5] 0.35% | [6] -12.1%

Cc1ccc(C)c(NC(=O)CCC(=O)CC(=O)C(C)(C)C)c1
inactive: [1] -3.25% | [2] 8.35% | [3] 5.3% | [4] 15.5% | [5] -6.4% | [6] 12.7%

O=C1CN(c2cccc(Cl)c2)C(=O)CN1NCNN1CC(=O)N(c2cccc(Cl)c2)CC1=O
inactive: [1] -12.8% | [2] -0.1% | [3] 3.9% | [4] 6.65% | [5] -6.8% | [6] 2.75%

Nc1c(C(=O)O)cccc1C(=O)O
inactive: [1] 5.25% | [2] -18.6% | [3] -11.7% | [4] 0.55% | [5] 4.1% | [6] 6.75%

O=C(O)CNC(=O)c1ccc2cc(C(=O)N3CC(CCl)c4ccc([N+](=O)[O-])cc43)[nH]c2c1 (stereo unspecified)
inactive: [1] -6.45% | [2] -4% | [3] -3.95% | [4] -0.1% | [5] -34.3% | [6] -35%

C[Si](C)(C)c1ccc(C(=O)O)cc1
inactive: [1] 7.3% | [2] 12.6% | [3] -3.35% | [4] 3.2% | [5] -18.3% | [6] 10.2%

O=C1NC(=S)S/C1=C\c1ccc2c(c1)OCO2
inactive: [1] -22.1% | [2] -21.3% | [3] -4.8% | [4] -2% | [5] -8.05% | [6] -7.55%

Cn1ncc2c(=S)[nH]c(=O)[nH]c21
inactive: [1] 3.7% | [2] -0.2% | [3] -1.1% | [4] -4.95% | [5] 1.05% | [6] -0.1%

CCN(CC)CCOc1ccc(Cc2nc3c([nH]2)c(=O)n(C)c(=O)n3C)cc1
inactive: [1] 21.6% | [2] 2.85% | [3] 14.2% | [4] 34.5% | [5] 5.1% | [6] 11.3%

Cc1oc2nc(N(C)C)n3nnnc3c2c1C
inactive: [1] -0.35% | [2] -8.5% | [3] -6.15% | [4] -4.1% | [5] 25.3% | [6] -14.4%

CCOC(=O)c1c(C)c2c(n1C)CCC(C#N)C2=O (stereo unspecified)
inactive: [1] 9.3% | [2] 10.4% | [3] 9.8% | [4] 21.1% | [5] 9.05% | [6] 17.5%

O=c1cc(-c2ccccc2)oc2c(N=Nc3ccccc3)ccc(O)c12
inactive: [1] 33.8% | [2] -14.8% | [3] 22.9% | [4] 25.4% | [5] 22.4% | [6] -11.5%

COC(=O)c1ccc(-n2c(C)nc(=O)c(-c3ccccc3)c2C)cc1
inactive: [1] -6.85% | [2] -33.4% | [3] 12.4% | [4] 11.9% | [5] 0.95% | [6] 7.65%
